Screening data: PubChem BioAssay, Broad Institute
PvdQ acylase – P. aeruginosa PvdQ acylase inhibitors, primary screen, biochemical, fluorescence, plate reader and imaging, single point; PvdQ acylase [Pseudomonas aeruginosa LESB58]; purified PvdQ acylase; inhibition, % at 10 µM; 340,000 tested, 0.063% active; AID 488965, 2010; in the data active means inhibition above about 30%, passing the limit was not always enough;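 further: 0% = vehicle neutral wells and 100% = reference inhibitor wells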
CDK5 p35 inh – inhibitors of human CDK5/p35 kinase, primary screen, biochemical, single concentration; AID 488839, 2010; Recombinant CDK5/p35, ADP-Glo luminescence, 60 min; Cyclin-dependent kinase 5 (Homo sapiens) + Cyclin-dependent kinase 5 activator 1 (Homo …; 330,000 tested, 0.01% active; inhibition, % at 10 µM;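 active means highest replicate inhibition of at least 50% and at least 75% of replicates reaching 50%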;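 further: plate controls were DMSO neutral control for no effect and GW8510 at 10 µM for full effect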
Target sequence (Q00535 whole entry, looked up): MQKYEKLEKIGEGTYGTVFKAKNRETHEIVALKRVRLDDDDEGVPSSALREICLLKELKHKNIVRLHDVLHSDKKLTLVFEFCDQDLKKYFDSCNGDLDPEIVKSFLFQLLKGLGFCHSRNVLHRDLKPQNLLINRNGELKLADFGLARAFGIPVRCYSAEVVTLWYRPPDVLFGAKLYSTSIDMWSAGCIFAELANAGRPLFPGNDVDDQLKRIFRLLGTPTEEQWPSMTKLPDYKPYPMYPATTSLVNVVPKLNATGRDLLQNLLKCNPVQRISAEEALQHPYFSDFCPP
Target sequence (Q15078 whole entry, looked up): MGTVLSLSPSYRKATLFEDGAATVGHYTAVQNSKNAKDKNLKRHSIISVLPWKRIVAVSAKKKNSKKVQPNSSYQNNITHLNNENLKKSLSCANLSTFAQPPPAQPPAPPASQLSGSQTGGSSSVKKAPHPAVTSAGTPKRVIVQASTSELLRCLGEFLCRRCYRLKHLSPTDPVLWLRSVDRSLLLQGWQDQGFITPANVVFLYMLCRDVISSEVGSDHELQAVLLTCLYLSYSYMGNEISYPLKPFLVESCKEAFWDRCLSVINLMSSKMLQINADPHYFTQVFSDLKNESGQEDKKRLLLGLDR
dFosB act-1 – activators of delta FosB homodimer, primary screen, biochemical, fluorescence polarization, TAMRA-CDK5 oligo, single point; Protein FosB (Mus musculus), P13346; purified delta FosB; percent of positive-control signal above neutral wells; activation, % at 25 µM; 340,000 tested, 0.99% active; AID 493131, 2011;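 active means mean activation above about 17%, with every replicate also reaching it, limit read from the data, passing the limit was not always enough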
PglD DTNB – C. jejuni PglD acetyltransferase inhibitors, primary screen, biochemical, DTNB colorimetric, single point. 360,000 tested, 0.098% active. purified PglD enzyme, DTNB colorimetric CoA detection. inhibition, % at 12.5 µM. UDP-N-acetylbacillosamine N-acetyltransferase PglD (Campylobacter jejuni); in the data active means inhibition above about 16%, passing the limit was not always enough
FGF22 binding – binders of human FGF22 protein, primary screen, FGF22 synaptogenesis inhibitor project, biophysical, thermal shift, single point; Fibroblast growth factor 22 (Homo sapiens), Q9HCT0; recombinant FGF22 thermal shift, SYPRO orange fluorescence; percent of sucrose octasulfate shift, DMSO zero; activity (Tm shift, normalised), % at 9.99 µM; 340,000 tested, 1.5% active;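 active means mean Tm shift, scaled 0 neutral to 100 positive control, at about 1.3% or above, every replicate too, limit read from the data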
SIRT5 block – SIRT5 desuccinylase inhibitors, primary screen, biochemical, fluorescence imaging, single point, set 5; NAD-dependent protein deacylase sirtuin-5, mitochondrial (Homo sapiens), Q9NXA8; inhibition, % at 15 µM; Purified SirT5, succinyl-peptide AMC, trypsin-coupled fluorescence; 330,000 tested, 1.1% active; AID 652115, 2013; in the data active means inhibition above about 15%
dFosB act-2 – activators of mouse delta FosB DNA binding, confirmation, biochemical, fluorescence polarization, TAMRA-CDK5 oligo, cherry-picked samples | AID 588690, 2011 | purified delta FosB; normalised: neutral wells 0, positive control 100 | 2,400 tested, under 10 active | shares compounds with dFosB act-1 | activation, % at 24.9 µM;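 active means highest replicate activation at or above 34% and every replicate reaching that threshold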;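 further: higher polarization means more probe DNA bound by delta FosB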
* hit, by the source's call. This is a sample that favours compounds with a hit; in the whole collection about 2.8% have one here.

Screening CCc1ccc(-n2nnnc2SCC(=O)Nc2ccc(NC(C)=O)cc2)cc1 returned PvdQ acylase -0.1, CDK5 p35 inh 0.7, dFosB act-1 17.8*, PglD DTNB 6.5, FGF22 binding 0.4, SIRT5 block -1.7 and dFosB act-2 8.5.
`CCOC(=O)C1CCN(S(=O)(=O)c2ccc(CC)cc2)CC1` gave PvdQ acylase -10.7, CDK5 p35 inh -1.1 and dFosB act-1 -3.1.
`CC(=O)Nc1ccc(-n2nnnc2SCC(=O)Nc2cccc(NC(=O)c3ccco3)c2)cc1` gave PvdQ acylase -7.4, CDK5 p35 inh 0.4, dFosB act-1 33.0*, PglD DTNB 3.3, FGF22 binding 0.1, SIRT5 block -3.1 and dFosB act-2 8.2.
For CCCC#Cc1cnc2c(c1)C(=O)N([C@@H](C)CO)C[C@H](C)[C@@H](CN(C)C(=O)NC1CCCC1)O2 the results were PglD DTNB -2.3, FGF22 binding 0.1 and SIRT5 block -2.7.
Screening Cc1ccccc1-n1c(C)cc(/C=N/Nc2ccc([N+](=O)[O-])cn2)c1C returned PvdQ acylase -3.9, CDK5 p35 inh 2.8 and dFosB act-1 -7.5.
O=C(Nc1cccc(S(=O)(=O)N2CCCCC2)c1)c1c2c(nc3ccccc13)CCN(Cc1ccccc1)C2 was read as PvdQ acylase 6.9, CDK5 p35 inh -1.3, dFosB act-1 51.7*, FGF22 binding -0.5, SIRT5 block -1.7 and dFosB act-2 -1.9.
Screening O=C(Nc1ccccc1)C1CC(=O)n2ncnc2N1 (configuration not stated) returned PvdQ acylase -8.1, CDK5 p35 inh -1.8, dFosB act-1 2.9, PglD DTNB -4.9, FGF22 binding 0.4 and SIRT5 block 1.0.
CCOc1ccc(C(=O)Nc2cccc(C(C)=O)c2)cc1[N+](=O)[O-] was read as PvdQ acylase 5.3, CDK5 p35 inh 0.7, dFosB act-1 14.4, PglD DTNB -4.0, FGF22 binding 42.8 and SIRT5 block -0.7.
Screening Nc1ccc2nc(-c3ccc(Cl)cc3)[nH]c2c1 returned PvdQ acylase -34.2, CDK5 p35 inh 0.0, dFosB act-1 -16.7, PglD DTNB 0.0, FGF22 binding -0.2 and SIRT5 block -0.9.
Screening Cc1ccc(C)c(-n2nnnc2SCC(=O)c2ccc3c(c2)NC(=O)CO3)c1 returned PvdQ acylase -10.8, CDK5 p35 inh -0.2, dFosB act-1 67.9*, PglD DTNB -1.0 and dFosB act-2 0.7.
`O=C(C[C@H]1CC[C@@H]2[C@H](COC[C@H](O)CN2C(=O)c2ccncc2)O1)NC1Cc2ccccc2C1` gave PglD DTNB 3.2, FGF22 binding -0.8 and SIRT5 block -0.4.
For O=C(Nc1ccc2c(c1)C(=O)NC2=O)c1ccc(Cl)s1 the results were PvdQ acylase 2.4, CDK5 p35 inh -0.6, dFosB act-1 53.9*, PglD DTNB -0.6, FGF22 binding 0.1 and dFosB act-2 0.0.
Cc1cccc(Cn2c(=O)n(-c3ccc(CC(=O)NCc4ccco4)cc3)c(=O)c3sccc32)c1 was read as PvdQ acylase 7.2, CDK5 p35 inh -2.2, dFosB act-1 48.5*, PglD DTNB -0.8, FGF22 binding 0.2 and dFosB act-2 -1.8.
`O=C(N/N=C/c1ccc(-c2ccccc2Cl)o1)c1ccccc1` gave PvdQ acylase -3.5, CDK5 p35 inh 1.1, dFosB act-1 32.0* and dFosB act-2 0.3.
`O=C(Nc1nc(-c2ccccc2)cs1)c1ccc2c(=O)n3c(nc2c1)CCCCC3` gave PvdQ acylase -9.3, CDK5 p35 inh -0.2, dFosB act-1 18.4*, FGF22 binding 0.1, SIRT5 block -4.0 and dFosB act-2 4.8.
For CC(C)(C)C1CCc2c(sc(NC(=O)c3ccncc3)c2C(N)=O)C1 (configuration not stated) the results were PvdQ acylase -7.5, CDK5 p35 inh 0.5, dFosB act-1 34.0*, PglD DTNB -1.2, FGF22 binding 0.0 and dFosB act-2 2.6.
For Cn1c(=O)c2[nH]c(NN=Cc3ccc(Br)cc3)nc2n(C)c1=O the results were PvdQ acylase -13.2, CDK5 p35 inh -1.0, dFosB act-1 2.9, PglD DTNB 6.3, FGF22 binding 0.0 and SIRT5 block -2.5.
`O=C(Nc1ccc(Oc2ncnc3cc(Cl)ccc23)nc1)Nc1cccc(C(F)(F)F)c1` gave PvdQ acylase -7.3, CDK5 p35 inh -5.9, dFosB act-1 39.7*, PglD DTNB -6.4, FGF22 binding -0.2, SIRT5 block -1.5 and dFosB act-2 -4.4.
O=C(C[C@@H]1CC[C@@H](NS(=O)(=O)c2ccc(F)cc2)[C@@H](CO)O1)NCc1ccccc1F was read as SIRT5 block 1.0.
Screening O=C(NC1CCCCC1)N[C@H]1CC[C@H](CCNS(=O)(=O)c2ccc(F)cc2)O[C@@H]1CO returned PglD DTNB 1.6, FGF22 binding 0.0 and SIRT5 block 0.6.
For COc1ccc(-n2nnc3c(=O)n(CC(=O)N4CCCc5ccccc54)cnc32)cc1 the results were PvdQ acylase -11.5, CDK5 p35 inh 1.4, dFosB act-1 34.8*, PglD DTNB -4.5, FGF22 binding -0.2, SIRT5 block -14.6 and dFosB act-2 2.6.
`C[C@H]1CN([C@@H](C)CO)S(=O)(=O)c2ccc(C#CC(C)(C)O)cc2O[C@H]1CN(C)Cc1ccccc1` gave PglD DTNB -1.4, FGF22 binding 0.3 and SIRT5 block -4.4.
`Cc1ccc(NC(=O)Cn2nc(-c3ccco3)ccc2=O)cc1Cl` gave PvdQ acylase -13.5, CDK5 p35 inh -0.5, dFosB act-1 77.7*, PglD DTNB -5.7, FGF22 binding 0.2, SIRT5 block -3.4 and dFosB act-2 0.0.
For COc1ccc2c3c([nH]c2c1)[C@@H](CO)N(C(=O)C1CC1)CC31CCN(C(=O)NC(C)C)CC1 the results were FGF22 binding -0.1.
